Experimental data taken from PubChem BioAssay AID1159580 (chemical genetic matrix, 2015).
Where “and” joins values, the source holds several entries; their conditions need not be identical. Equal values may be shown once. Among all 5,500 compounds or so, about 2,000 (36%) were called active. Roughly 18% stayed inconclusive and do not appear here. No stated cut-off is given here; in the data, active means normalized growth mostly below about 0.91 (no sharp cut-off); inconclusive means no clear call, values can overlap the other calls; inactive means mostly above about 0.92. The list shows a part of the results.

Assay: chemical genetic growth profiling, strain panel (AID 1159580);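 further: tested at 20 µM; growth read once vehicle control cultures reached saturation at 30 °C; 1 = growth at the plate median or of vehicle wells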
Settings: S. cerevisiae deletion strains, growth OD

Measured: normalized growth

CC1=C(CC(=O)O)c2cc(F)ccc2/C1=C\c1ccc(S(C)=O)cc1 (stereo unspecified)
inactive: locus YAL013W, strain DEP1, stronger effect = lower value 1 | locus YAL021C, strain ccr4, stronger effect = lower value 1.02 | locus YAL026C, strain drs2, stronger effect = lower value 1.02 | locus YAL030W, strain snc1, stronger effect = lower value 1.01 | locus YAL040C, strain CLN3, stronger effect = lower value 0.99 | locus YBL061C, strain skt5, stronger effect = lower value 1.02 | locus YBR009C, strain hhf1, stronger effect = lower value 1.01 | locus YBR021W, strain FUR4, stronger effect = lower value 1.03 | locus YBR023C, strain chs3, stronger effect = lower value 1.02 | locus YBR171W, strain sec66, stronger effect = lower value 1.02 | locus YBR229C, strain ROT2, stronger effect = lower value 1 | locus YBR231C, strain swc5, stronger effect = lower value 1.03 | locus YBR279W, strain paf1, stronger effect = lower value 1.01 | locus YCL011C, strain gbp2, stronger effect = lower value 1.03 | locus YCL016C, strain dcc1, stronger effect = lower value 1.01 | locus YCL029C, strain bik1, stronger effect = lower value 1.02 | locus YCL061C, strain MRC1 (second series), stronger effect = lower value 1.01 | locus YCL061C, strain MRC1, stronger effect = lower value 1.02 | locus YCL069W, strain vba3, stronger effect = lower value 1.02 | locus YCR088W, strain abp1, stronger effect = lower value 1.02 | locus YDL005C, strain med2, stronger effect = lower value 1.02 | locus YDL035C, strain GPR1, stronger effect = lower value 1.01 | locus YDL040C, strain nat1, stronger effect = lower value 1.01 | locus YDL074C, strain BRE1, stronger effect = lower value 0.981 | locus YDL101C, strain DUN1, stronger effect = lower value 1.01 | locus YDL134C, strain PPH21, stronger effect = lower value 0.999 | locus YDL185W, strain tfp1, stronger effect = lower value 1 | locus YDL192W, strain arf1, stronger effect = lower value 1.02 | locus YDR001C, strain nth1, stronger effect = lower value 1.02 | locus YDR069C, strain doa4, stronger effect = lower value 1.01 | locus YDR101C, strain arx1, stronger effect = lower value 1.06 | locus YDR137W, strain rgp1, stronger effect = lower value 1.02 | locus YDR150W, strain NUM1, stronger effect = lower value 0.996 | locus YDR159W, strain sac3, stronger effect = lower value 1.02 | locus YDR162C, strain NBP2, stronger effect = lower value 1.01 | locus YDR195W, strain ref2 1.04 | locus YDR297W, strain sur2, stronger effect = lower value 1.02 | locus YDR318W, strain mcm21, stronger effect = lower value 1.02 | locus YDR334W, strain swr1, stronger effect = lower value 1.02 | locus YDR335W, strain msn5, stronger effect = lower value 1.01 | locus YDR363W, strain ESC2, stronger effect = lower value 0.995 | locus YDR388W, stronger effect = lower value 1.03 | locus YDR392W, strain spt3, stronger effect = lower value 0.996 | locus YDR502C, strain sam2, stronger effect = lower value 1.02 | locus YEL003W, strain gim4, stronger effect = lower value 1.02 | locus YEL037C, strain rad23, stronger effect = lower value 1.02 | locus YEL061C, strain CIN8 (second series), stronger effect = lower value 1.03 | locus YEL061C, strain CIN8, stronger effect = lower value 1.01 | locus YER002W, strain NOP16, stronger effect = lower value 0.993 | locus YER015W, strain faa2, stronger effect = lower value 1.01 | locus YER016W, strain bim1, stronger effect = lower value 1 | locus YER110C, stronger effect = lower value 1.03 | locus YER111C, strain swi4, stronger effect = lower value 1.03 | locus YER155C, strain BEM2 (second series), stronger effect = lower value 1.03 | locus YER155C, strain BEM2, stronger effect = lower value 1.01 | locus YER167W, strain BCK2, stronger effect = lower value 1.01 | locus YFR010W, strain ubp6, stronger effect = lower value 1.02 | locus YGL078C, strain dbp3, stronger effect = lower value 1.02 | locus YGL086W, strain mad1, stronger effect = lower value 1.01 | locus YGL167C, strain pmr1, stronger effect = lower value 1.03 | locus YGL173C, strain kem1, stronger effect = lower value 1.02 | locus YGL227W, strain vid30, stronger effect = lower value 1.03 | locus YGL240W, strain doc1, stronger effect = lower value 1.01 | locus YGL248W, strain PDE1, stronger effect = lower value 0.999 | locus YGL253W, strain hxk2, stronger effect = lower value 1.02 | locus YGR078C, strain PAC10, stronger effect = lower value 1.01 and 0.998 | locus YGR135W, strain pre9, stronger effect = lower value 1 | locus YGR229C, strain SMI1, stronger effect = lower value 0.977 | locus YGR252W, strain gcn5, stronger effect = lower value 0.982 | locus YHR013C, strain ard1, stronger effect = lower value 1.03 | locus YHR027C, strain rpn1, stronger effect = lower value 1.02 | locus YHR030C, strain SLT2, stronger effect = lower value 1.01 and 0.982 | locus YHR079C, strain IRE1 (second series), stronger effect = lower value 1.03 | locus YHR079C, strain IRE1, stronger effect = lower value 0.988 | locus YHR094C, strain hxt1, stronger effect = lower value 1.02 | locus YHR129C, strain ARP1, stronger effect = lower value 0.996 | locus YHR142W, strain chs7, stronger effect = lower value 1.02 | locus YHR200W, strain rpn10, stronger effect = lower value 1.03 | locus YIL066C, strain RNR3, stronger effect = lower value 1 | locus YIL073C, strain SPO22, stronger effect = lower value 1.04 | locus YIL125W, strain kgd1, stronger effect = lower value 1.02 | locus YIR030C, strain dcg1, stronger effect = lower value 1.02 | locus YJL092W, strain hpr5, stronger effect = lower value 1.02 | locus YJL095W, strain BCK1 (second series), stronger effect = lower value 1.02 | locus YJL095W, strain BCK1, stronger effect = lower value 0.992 and 0.97 | locus YJL115W, strain asf1, stronger effect = lower value 1.03 | locus YJL129C, strain trk1, stronger effect = lower value 1.03 | locus YJL134W, strain LCB3, stronger effect = lower value 1.01 | locus YJL154C, strain vps35, stronger effect = lower value 1.02 | locus YJL164C, strain tpk1, stronger effect = lower value 1.01 | locus YJL166W, strain qcr8, stronger effect = lower value 1.01 | locus YJL168C, strain set2, stronger effect = lower value 1.02 | locus YJL187C, strain SWE1 (second series), stronger effect = lower value 1.01 | locus YJL187C, strain SWE1, stronger effect = lower value 1.02 | locus YJR043C, strain POL32, stronger effect = lower value 1 | locus YJR066W, strain TOR1, stronger effect = lower value 0.924
